High-throughput results as filed in PubChem BioAssay.
DRD3 antagonist = qHTS of D3 Dopamine Receptor Antagonist: qHTS | D(3) dopamine receptor (Homo sapiens), P35462 | D3R cells, DiscoveRx beta-arrestin luminescence, antagonist mode; hits give low values | max response, negative = inhibition, % | 360,000 tested, 2.5% active | AID 652054, 2013; in the data active = max response below about -50%; inconclusive = no clear call, values can overlap the other calls; note: % is set by controls: 0 for no effect and ±100 for the full control effect
Target sequence (P35462 whole entry, looked up): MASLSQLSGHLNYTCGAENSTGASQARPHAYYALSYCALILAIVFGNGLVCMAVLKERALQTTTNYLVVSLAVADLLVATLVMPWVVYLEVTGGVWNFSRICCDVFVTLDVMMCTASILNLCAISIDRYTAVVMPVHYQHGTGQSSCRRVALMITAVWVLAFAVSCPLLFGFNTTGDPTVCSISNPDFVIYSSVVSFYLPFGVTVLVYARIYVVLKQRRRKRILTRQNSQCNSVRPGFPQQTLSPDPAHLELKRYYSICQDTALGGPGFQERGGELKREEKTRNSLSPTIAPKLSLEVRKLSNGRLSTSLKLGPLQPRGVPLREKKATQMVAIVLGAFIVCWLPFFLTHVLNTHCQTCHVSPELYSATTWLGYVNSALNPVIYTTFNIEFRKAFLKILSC
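Cells expressing the human receptor were seeded at 1500 cells/well, incubated overnight at 37 degrees C in 5% CO2, then exposed to library compounds with dopamine controls for 90 minutes at 37 degrees C before luminescent detection.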
PTHR1 ag = qHTS for PTHR1 Agonists: Primary Screen | Potency, µM (doses to about 115 µM), for inactives: top-dose activation, usual class: activators | HEK293 GP2 PTHR1 cells, GloSensor cAMP luminescence, 1 h | AID 743266, 2014 | Parathyroid hormone/parathyroid hormone-related peptide receptor (Homo sapiens), Q03431 | 410,000 tested, 0.075% active; note: potency is the fitted concentration of half-maximal effect; nearly all actives have a fitted effect of over 55% in size
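HEK-293-derived GP2 cells expressing PTHR1 and a GloSensor cAMP reporter, 3,000/well, plated overnight, given luciferin plus IBMX (each 0.5 mM as added) for 1 h at 37 °C, then compound for 1 h at 37 °C. Luminescence was read after 15 min at room temperature.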
RGS4 inh = Inhibitors of Regulator of G Protein Signaling (RGS) 4: qHTS; 390,000 tested, 0.039% active; Transcreener GDP fluorescence polarization, RGS4-accelerated GTP hydrolysis; Potency, µM (doses to about 114 µM), for the others: top-dose activity change, negative = inhibition, hits mostly inhibitors; Regulator of G-protein signaling 4 (Homo sapiens), P49798; AID 504845, 2011; note: potency is the fitted concentration of half-maximal effect; % is set by controls: 0 for no effect and ±100 for the full control effect; nearly all actives have a fitted effect of over 75% in size
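MLSMR compounds (23 nl, pin-transferred) preincubated 10 min at room temperature with a 500nM (2x) first reagent, then RGS4 at 900nM (2x) plus Transcreener GDP mix added; fluorescence polarization (620/688 nm) read before and after 90 min at 30 °C.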
BRCA1 expr up = qHTS Assay to Identify Small Molecule Activators of BRCA1 Expression. MCF7-BRCA1-FFLuc reporter, luminescence, 48 h; response scale: scaled: vehicle 0%, 10 µM genistein 100%. Potency, µM (doses to about 46.1 µM), without a hit: at the top dose activation, actives largely listed as activators. 380,000 tested, 1.1% active; note: potency is the fitted concentration of half-maximal effect; nearly all actives have a fitted effect of over 80% in size
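Luminescence from a BRCA1-driven firefly luciferase in MCF7 cells was read after 48 h compound exposure at 37 C. Data normalized against DMSO and a 10microM genistein activation control, then curve-fitted across the titration.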
B2AR arrestin = qHTS assay of beta-arrestin-biased ligands of beta2-adrenergic receptor; beta-arrestin recruitment to beta2AR, cell-based reporter; 330,000 tested, 0.02% active; Potency, µM (top dose mostly 46.1 µM), for inactives: at the highest dose activation, actives largely listed as activators; AID 492947, 2010;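 note: potency is the fitted concentration of half-maximal effect; 0% = DMSO controls and full agonism = EC100 isoproterenol or metaproterenol; nearly all actives have a fitted effect of over 65% in size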
D3 ag = qHTS of D3 Dopamine Receptor Agonist: qHTS; D3R DiscoveRx beta-arrestin cells, luminescence, 90 min; D(3) dopamine receptor (Homo sapiens), P35462; AID 652048, 2013; 410,000 tested, 0.58% active; max activation, %; in the data active = max activation above about 30%; note: 0% is about no effect
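Cells at 1500/well, incubated overnight, then treated with pinned compounds (dopamine as control) for 90 min at 37 degrees C. DiscoveRx reagent added for 30 - 60 minutes at room temperature; luminescence read.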
Starred values were filed as active, the others as inactive; i = inactive; u = inconclusive; x = no result shown; [ ] = another dose, or the depositor's remark. Compounds with a hit are over-represented: about 3.7% of the library has one in this group of screens. Unless noted, calls come from the whole dose curve; as a rule, active = well fitted curve in the direction sought with a large enough effect; inconclusive = small, poorly fitted or top-dose-only effect, or another doubt; inactive = no such curve, though single readings can be large; an effect the other way counts as inactive or inconclusive.

SMILES	DRD3 antagonist	PTHR1 ag	RGS4 inh	BRCA1 expr up	B2AR arrestin	D3 ag
Cc1cc(C)cc(C(=O)NC(CC(N)=O)c2ccc(N3CCC(Br)CC3)c([N+](=O)[O-])c2)c1 (stereo unspecified)	0.0	u	-22.1%	24.0%	-1.2%	32.0*
CCCS(=O)(=O)NC(=O)C1(C)CCN(C(=O)c2cc(C(C)(C)C)nn2C)C1 (stereo unspecified)	18.4	-5.6%	x	-5.4%	x	11.5
COc1cc(N)c(Cl)cc1C(=O)N[C@H]1CCN(CCCOc2ccc(F)cc2)C[C@H]1OC	-77.3*	-23.4%	-7.5%	-3.5%	1.0%	-93.0
CC1CCCC(NC(=O)c2ccc3c(c2)OCCO3)C1C (stereo unspecified)	-16.5	-33.2%	7.6%	7.08µM*	0.2%	0.3
COc1ccc(N=Nc2c(N)nn(C)c2N)cc1	0.7	i	-30.3%	2.51µM*	x	-7.3
O=C(NCc1cccc(C(F)(F)F)c1)c1[nH]c(C(F)(F)F)nc1-c1ccccc1	-63.0*	-4.1%	x	-19.0%	x	-9.9
COC(=O)c1ccc(-n2c(C)cc(C(=O)CSc3cccc[n+]3[O-])c2C)cc1	11.7	-30.1%	-11.7%	-5.7%	0.1%	15.7
CCCCC1Cc2[nH]c(=S)[nH]c(=O)c2C(c2cccc3ccccc23)O1 (stereo unspecified)	-17.3	-13.3%	x	1.2%	x	6.3
Cn1ccs/c1=N\C(=O)Nc1cccc(Cl)c1	3.8	-4.3%	-20.5%[11.4 µM]	3.55µM*	-0.9%	6.4
COc1cc(-c2nc3ccc(C)cn3c2NCc2ccccc2)ccc1SC1CCCCC1	92.7	-27.6%	10.1%	-42.4%	-0.2%	23.7
COc1ccc(-c2csc(/C(C#N)=C(\O)CSc3nccn3C)n2)cc1OC	-55.1*	-6.2%[57.5 µM]	-33.3%	-25.2%	0.5%	-5.2
COc1ccc(C(=S)N2CCN(C)CC2)cc1	-73.9*	i	u	8.2%	0.2%	2.2
COc1ccc2cc(C3=CCCCC3)ncc2c1	-23.0	-94.7%	-16.6%	2.82µM*	-0.2%	-6.8
CN1CCN(CCCNC(=O)CCN2C(=O)COc3ccccc32)CC1	11.7	i	2.7%	13.9%	0.1%	0.5
O=C(NCc1ccccn1)c1ccc(N2CCCC2=O)cc1	u	-22.2%[57.5 µM]	27.3%	12.6µM*	-3.7%	4.7
O=C1c2ccccc2C(=O)c2c1ccc1c(=O)n(-c3ccccc3)[nH]c21	-17.8	-4.0%	-11.9%	67.0%	-0.7%	-11.3
O=C(O)CCC(=O)OCCN(Cc1ccc(Oc2ccc([N+](=O)[O-])cc2)cc1)C(=O)C(Cl)Cl	7.5	-71.0%	-44.8%	-26.7%	x	-10.6
CCCN1C2CCCC1CC(NC(=S)Nc1ccc(OC)cc1)C2 (stereo unspecified)	8.0	-8.8%	5.0%	4.4%	-0.3%	-3.4
COCOc1ccc(/C=C/C(=O)c2c(OCOC)cc(OCOC)c(CC=C(C)C)c2O)cc1OCOC	105.4	-14.5%	-20.8%	-17.1%	x	42.3*
CCOC(=O)c1c(C)[nH]c(C)c1S(=O)(=O)NCC(=O)N1CCN(c2ccccc2OC)CC1	x	i	-14.6%	-4.2%	x	-9.9
CC(C)N1CCC(=NNC(=O)c2ccccc2[N+](=O)[O-])CC1	8.5	i	0.1%	-8.2%	-0.4%	5.7
